This passage reports inhibition results from PubChem BioAssay AID525 (The Scripps Research Institute Molecular Screening Center, 2006).

The campaign covered roughly 65,000 compounds. About 360 (0.55%) were called active. Shown is part of a subset that was picked to be rich in actives. Unmarked numbers belong to inactive results.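 The calls were made as follows: active = inhibition above the mean inhibition of all tested compounds plus 3 SD (cut at about 48% in these data); inactive = the rest.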

For this assay, the target named is Steroidogenic factor 1 (Homo sapiens) (UniProt Q13285). The assay is described as follows: suppressors of SF-1 driven luciferase transcription – cell-based, CHO-K1, Gal4-SF-1 LBD, luciferase luminescence, primary screen (AID 525).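 Also: 0% = SF-1 transfected cells with DMSO and 100% = mock-transfected cells lacking SF-1.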 The conditions noted are these: CHO-K1 Gal4-SF-1 LBD luciferase reporter; at 10 µM; hits give high values.
Sequence of Steroidogenic factor 1 (Homo sapiens) (Q13285 whole entry, looked up, the tested form may be a part): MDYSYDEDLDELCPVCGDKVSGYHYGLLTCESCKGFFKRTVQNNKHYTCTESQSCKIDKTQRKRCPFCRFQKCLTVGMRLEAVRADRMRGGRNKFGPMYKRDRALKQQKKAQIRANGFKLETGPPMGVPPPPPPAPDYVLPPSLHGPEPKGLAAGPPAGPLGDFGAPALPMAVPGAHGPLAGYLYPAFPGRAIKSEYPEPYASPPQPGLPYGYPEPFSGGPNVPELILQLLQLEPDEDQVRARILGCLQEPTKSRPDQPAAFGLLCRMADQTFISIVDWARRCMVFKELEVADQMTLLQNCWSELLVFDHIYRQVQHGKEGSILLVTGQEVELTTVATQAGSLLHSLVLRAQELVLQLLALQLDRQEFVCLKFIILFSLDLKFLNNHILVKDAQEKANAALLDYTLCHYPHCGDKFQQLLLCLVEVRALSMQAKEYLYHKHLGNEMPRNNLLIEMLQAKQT
As usually defined, the inhibition is the relative decrease from the control value, in per cent. `CN(C(=O)c1ccccn1)c1nnc(-c2ccccn2)s1`: the inhibition was -56.6%.

On to `Cn1nnc2cc(C(=O)NCCC3=CCCCC3)ccc21`, for which the inhibition is -49.9%. In the case of `Cc1cc(/C=N/n2cnnc2)c(C)n1-c1ccc2ncccc2c1` it was 2.6%; in that of `CCS(=O)(=O)N1CCC(C(=O)N2CCN(c3ccccc3)CC2)CC1`, 0.7%; in that of `Cc1ccc(N2C(=O)c3ccccc3C2(O)c2ncc[nH]2)cc1` (centres undefined), -6.1%. In the case of `Cc1ccc(OCC(=O)Nc2ccc(-c3nnc(-c4ccco4)o3)cc2)cc1`, the inhibition is -65.5%. With `O=C(NCc1ccco1)c1cc2sccc2n1Cc1ccc(F)cc1` the figure was 11%.

Regarding `CCc1ccc2oc(-c3ccc(N)cc3)nc2c1`, the inhibition is 50.8% (active). With `COc1ccc(CCNC(=O)CN2CCC(n3nnc4cc(F)ccc43)CC2)cc1OC` the figure was -4.4%. With `CC1CSc2nnc(CCc3ccccc3)n21` (centres undefined) the figure was 3.6%; with `O=C(CSc1nnc2ccccn12)c1ccccc1`, -55.3%; with `CC[C@]1(O)CC2CN(CCc3c([nH]c4ccccc34)[C@@](C(=O)OC)(c3cc4c(cc3OC)N(C=O)[C@H]3[C@@](O)(C(=O)OC)[C@H](OC(C)=O)[C@]5(CC)C=CCN6CC[C@]43[C@@H]65)C2)C1` (some centres undefined), 73.8% (active). In the case of `CCOC(=O)CCC(=O)OCC(=O)NC(C)C1CC2CCC1C2` (centres undefined) it was 0.5%. For the compound `CCn1c(CNc2ccc(OC)cc2)nnc1SCC(=O)c1ccc(OC)cc1`, the inhibition is 9.6%. Regarding `COc1ccc(N2C(=O)CCC(C(=O)Nc3ccccn3)C2c2ccc(OC)c(OC)c2)cc1` (centres undefined), the inhibition was -11%. In the case of `Cc1ccc(-n2c(SCC(=O)Nc3ccc4c(c3)OCO4)nnc2-c2ccoc2C)cc1` it was 1%; in that of `C=CCNC(=O)CCCOc1cccc(C)c1`, -11.2%. With `CC(C)(C)n1nc2c(c1NC(=O)c1ccc(S(=O)(=O)N3CCCC3)cc1)CS(=O)C2` (centres undefined) the figure was 6.6%. In the case of `Cc1[nH]c2ccc(S(N)(=O)=O)cc2c1C`, the inhibition was -22.2%.

For `O=C(CN1C(=O)COc2ccccc21)Nc1ccc(F)cc1`, the inhibition is 8.5%. With `CCC(=O)Nc1cccc(NC(=O)CSc2nnc(-c3ccc(NS(C)(=O)=O)cc3)n2C)c1` the figure was -2.4%; with `N#CCCN1CCN(S(=O)(=O)c2ccc(S(=O)(=O)N3CCCC3)cc2)CC1`, 18%; with `CCOC(=O)CNC(=O)CSc1nnc(-c2cccc(OC)c2)n1CC`, 12.5%. With `COc1ccc(C(CC(=O)O)NC(=O)Cc2ccccc2)cc1` (centres undefined), the inhibition was 10.8%.

Regarding `CCOc1cccc(NC(=O)CC#N)c1`, the inhibition is -9.5%. On to `CC(C)C(c1nnnn1Cc1ccccc1)N1CCC(C(N)=O)CC1` (centres undefined), for which the inhibition is 7.4%. Regarding `CCN(CC)c1ccc(C(=O)OCC(=O)c2ccco2)cc1`, the inhibition was -53.6%.

For `CC(=O)OC(C(=O)NCCc1ccccc1)c1cccnc1` (centres undefined), the inhibition was 4.1%. In the case of `COC(=O)c1cc(C(=O)CSc2nc(C)cc(C)n2)ccc1O` it was 11.2%.
